# CYP2C19 act: activators of human cytochrome P450 2C19. P33261. recombinant CYP2C19, luciferin-H EGE luminescence; hits give high values; 0 = fully inhibited enzyme, 1 = untreated enzyme. activation factor at 5 µM. 96,000 tested, under 10 active. AID 1025;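 active means activation factor of at least 2 at 5 µM in the primary screen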
# Target sequence (P33261 whole entry, looked up): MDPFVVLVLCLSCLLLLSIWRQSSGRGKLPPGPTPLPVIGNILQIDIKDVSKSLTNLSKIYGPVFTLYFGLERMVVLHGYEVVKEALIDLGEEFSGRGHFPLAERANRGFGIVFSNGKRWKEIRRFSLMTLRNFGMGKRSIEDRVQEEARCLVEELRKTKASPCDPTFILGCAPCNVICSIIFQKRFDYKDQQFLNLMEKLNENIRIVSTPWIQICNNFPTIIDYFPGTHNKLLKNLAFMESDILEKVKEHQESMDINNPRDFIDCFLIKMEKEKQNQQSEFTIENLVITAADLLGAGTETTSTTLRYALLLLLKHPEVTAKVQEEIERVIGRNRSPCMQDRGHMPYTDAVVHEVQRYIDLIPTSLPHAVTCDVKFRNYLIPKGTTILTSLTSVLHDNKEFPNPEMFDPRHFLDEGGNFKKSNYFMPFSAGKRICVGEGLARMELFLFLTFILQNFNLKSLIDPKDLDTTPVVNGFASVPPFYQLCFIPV
# Mac1 fbg inh: CD11b/CD18-fibrinogen binding inhibition | P05107+P11215 | K562 CD11b/CD18 adhesion to fibrinogen, ATPlite luminescence; Mn2+ added to activate the integrin | inhibition, % at 10 µM | 93,000 tested, 0.54% active;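 active means primary inhibition of 50% or more at 10 µM, then 40% or more on retest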
# CYP2C19 inhib: human CYP2C19 inhibition. CYP2C19 Supersomes, luciferin-H EGE luminescence, 30 min. inhibition, % at 5 µM. P33261. 96,000 tested, 21% active;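 active means CYP2C19 inhibition above a set limit at 5 µM in the primary screen, cut at about 50% in these data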
# CD11b adhes enh: CD11b/CD18-fibrinogen binding enhancement | activation, % at 10 µM | P05107+P11215 | K562 CD11b/CD18 adhesion to fibrinogen, ATPlite luminescence | 93,000 tested, 0.07% active;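 active means 10 µM primary screen giving 50% or more activity, confirmed by 40% or more on retest at that dose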
# CYP2C9 act: activators of human CYP2C9. P11712. activation factor at 5 µM. 96,000 tested, 1.4% active. recombinant CYP2C9, luciferin-H conversion, luminescence; hits give high values; factor 1 = untreated enzyme, 0 = blocked;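 active means activation factor of 2 or more for CYP2C9 at a 5 µM dose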
# CYP2C9 inhib: blocks human cytochrome P450 2C9 | CYP2C9 Supersomes, luciferin-H conversion, luminescence | inhibition, % at 5 µM | 96,000 tested, 20% active;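 active means blocking of liver enzyme CYP2C9 beyond about 50% at 5 µM, limit read from the data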
# Hits are given with their value; n = inactive; x = not tested or not shown. Only some compounds are listed: those with a hit (about 28% of all), similar ones and a draw of the others.
SMILES,CYP2C19 act,Mac1 fbg inh,CYP2C19 inhib,CD11b adhes enh,CYP2C9 act,CYP2C9 inhib
COc1[nH]c(/N=C/c2ccccc2)c(C#N)c1C#N,n,n,n,n,n,75
Cc1cc(SCC(=O)c2ccccc2)nc(C)n1,n,n,67,n,n,n
Cc1onc(-c2ccccc2Cl)c1C(=O)N1CCN(c2ccccc2)CC1,n,n,n,n,n,n
O=c1ccc(Oc2nc(N3CCCCC3)nc(N3CCCCC3)n2)n[nH]1,n,n,n,n,n,n
CCOc1ccc(C(=O)/C=C/c2cn(CN3CCN(C)CC3)c3ccccc23)cc1,n,x,62,x,n,64
COc1cc2c(cc1OC)C1=C(C#N)CC/C(=N\S(=O)(=O)c3ccccc3)N1CC2,n,n,69,n,n,87
Cc1cc(C(=O)Cn2cncn2)c(C)n1CCc1ccc(F)cc1,n,n,99,n,n,67
O=C(Nc1nccs1)C1CCCN1S(=O)(=O)c1ccc(Cl)cc1 (stereo unspecified),n,n,n,n,n,69
Cc1ccc(C2C3=C(CC(C)(C)CC3=O)N(CCN3CCOCC3)C3=C2C(=O)CC(C)(C)C3)cc1,n,n,n,n,n,n
O=C1CS/C(=N\C(=O)N2c3ccccc3Sc3ccccc32)N1,n,n,n,n,n,67.6
Cc1ccc(-c2cc(C(=O)N3CCN(c4ncccn4)CC3)c3ccccc3n2)cc1,n,n,94,n,n,98
COc1ccc(Cl)c(S(=O)(=O)N2CCCC2)c1,n,n,79.8,n,2.8,n
COc1cccc(-c2[nH]nc3c2C(c2ccoc2)C(C#N)=C(N)O3)c1 (stereo unspecified),n,n,86.9,n,n,n
O=C(CSc1ncn[nH]1)NCCc1ccccc1,n,n,n,n,n,n
CC(C)(C)C(=O)C(Cc1ccccc1)n1cncn1 (stereo unspecified),n,n,n,n,n,56.0
Cc1coc2cc3oc(=O)c4c(c3cc12)CCCC4,n,n,n,n,n,74
CCOC(=O)C1=C(C)NC(C)=C(C(=O)OCC)C1/C=C/c1ccccc1,n,n,68,n,n,70
CCC(Sc1nc(N)cc(N)n1)C(=O)O (stereo unspecified),n,n,n,n,n,n
CCOC(=O)C1CCCn2c1nc1sc3c(c1c2=O)CCCC3 (stereo unspecified),n,n,66,n,n,77
CCCCn1c(SCc2ccc(Cl)cc2)nc2c1c(=O)[nH]c(=O)n2C,n,n,n,n,n,n
COC(=O)c1cccc(NC(=O)CN2CCN(c3ccc(OC)cc3)CC2)c1,n,n,64.6,n,n,85.6
Cc1ccc(-c2cc(-c3ccccc3Cl)[nH]n2)c(O)c1,n,n,n,n,n,n
CCOC(=O)CCCNC(=O)CN1C(=O)NC2(CCCCCC2)C1=O,n,n,n,n,n,n
O=C(c1ccccc1)N1CCN(CC2CC=CCC2)CC1 (stereo unspecified),n,n,57.0,n,n,77.8
C=CCNC(=O)COc1ccc(Br)cc1Cl,n,n,93,n,n,n
SMILES,CYP2C19 act,Mac1 fbg inh,CYP2C19 inhib,CD11b adhes enh,CYP2C9 act,CYP2C9 inhib
COc1cnn(-c2cc(Oc3ccc(C)cc3)ncn2)c(=O)c1Cl,n,n,74.0,n,n,n
Cc1ccc(-c2ccc(=O)n(CC(=O)N3CCN(c4cc(Cl)ccc4C)CC3)n2)cc1,n,n,n,n,n,n
CC(C)c1cc(C(=O)Nc2cccc(C(F)(F)F)c2)no1,n,n,n,n,n,n
CC(C)CCn1c(Br)nc2c1c(=O)n(CC(N)=O)c(=O)n2C,n,n,n,n,n,n
Cn1c(SCC(=O)Nc2cc(=O)n(C)c(=O)n2C)nnc1-c1cccs1,n,n,n,n,n,n
CCC(Sc1nnc(C)s1)C(=O)Nc1nccs1 (stereo unspecified),n,n,n,n,n,n
Cc1ccc(C(=O)CSc2ccccn2)cc1,n,n,82,n,n,n
NC(=O)C1CCCN(C(=O)NC2CCCCC2)C1 (stereo unspecified),n,n,n,n,n,n
Cc1ccc2c(c1)c(CC(=O)Nc1ccc(F)cc1)c(C(=O)O)n2C,n,n,n,n,n,65
Cc1oc2cc(O)ccc2c(=O)c1Oc1ccccc1Br,n,n,n,n,n,n
Cc1cc(C(=O)NCCCN2CCN(C3CCCCC3)CC2)n(-c2ccccc2)n1,n,n,n,n,n,n
O=C(Cn1nnc(-c2ccncc2)n1)Nc1ccc2c(c1)CCC2,n,n,91,n,n,75
NC(=O)c1ccsc1NC(=O)C1CCCN1S(=O)(=O)c1ccc(Cl)cc1 (stereo unspecified),n,n,61,n,n,78
CCOc1cc(C(=O)CCC(=O)OCC(=O)N2c3ccccc3NC(=O)C2(C)C)ccc1O,n,n,n,n,n,n
O=C(O)C1CCCN1S(=O)(=O)c1cc(Cl)ccc1Cl (stereo unspecified),n,n,n,n,2.2,n
COc1cc(/C=C(\NC(=O)c2ccccc2)C(=O)Nc2cccc(O)c2)c([N+](=O)[O-])cc1OC,n,n,n,n,n,n
CCC(=O)Nc1ccc(S(=O)(=O)N2CCc3ccccc3C2)cc1,n,n,86.2,n,n,n
O=C(COc1ccccc1)NCCSCc1ccco1,n,n,85,n,n,63
Cc1cc(C)n2c(Nc3ccc4c(c3)OCCO4)c(-c3ccc(C)o3)nc2n1,n,n,n,n,n,n
CN1CCN(Cc2c(O)ccc3c(-c4ccccc4)cc(=O)oc23)CC1,n,n,54,n,n,n
CC(=O)c1sc(NC(=O)C2(F)C(F)(F)C(F)(F)C(F)(F)C(F)(F)C2(F)F)nc1C,n,102,n,n,n,85
CC(=O)c1cccc(NC(=O)NC(C)C2CCCO2)c1 (stereo unspecified),n,n,n,n,n,n
Cc1cccc(OCCN2CSC(=S)N(C)C2)c1,n,n,79,n,n,88
COc1ccccc1N1C(=O)C2C3C=CC(C3)C2C1=O (stereo unspecified),n,n,n,n,n,n
c1ccc(-n2ncc3c(NCc4cccnc4)ncnc32)cc1,n,n,n,n,n,69
SMILES,CYP2C19 act,Mac1 fbg inh,CYP2C19 inhib,CD11b adhes enh,CYP2C9 act,CYP2C9 inhib
Cc1ccc(N(C(=O)CCC(=O)Nc2cc(C)on2)C(C(=O)NC2CCCC2)c2ccncc2)cc1 (stereo unspecified),n,n,64,n,n,69
COc1cc(/C=N/Nc2ccc3ccccc3c2)ccc1OC(=O)c1ccco1,x,n,x,n,x,x
COc1ccccc1N1CCN(C(c2ccccc2Cl)c2nnnn2C(C)(C)C)CC1 (stereo unspecified),n,n,n,n,n,n
Cc1ccc(-n2c(SCC(=O)OC(C)C)nnc2-c2ccco2)cc1,n,n,n,n,2.3,n
Nc1ccc2oc(-c3cccs3)nc2c1,n,n,n,n,n,n
CCN(CC)C(=O)C1CCCN(c2ccc([N+](=O)[O-])cc2/C=N/NC(=O)c2ccc([N+](=O)[O-])cc2)C1 (stereo unspecified),n,x,n,x,n,n

# Source: PubChem BioAssay
